These entries were drawn from the full list. No count for the full screen is at hand.
B1: il2ra_site2_2erj_sap_24_mot_HHH_b1_07975_000000000_0001_41_57_H_._HHH_b1_08466_af2_0001_0000800020_0000001_0_0001_af2pred_0001_af2pred (protein)
chain: SSSSSEEEEELKEFIEELVREFGLSEEVQKELEEIARFALEQGIDEEDIKKWLKLFAEETSSSSS
B2: il2ra_site2_3nfp_normal_mot_HHH_b1_01086_af2_000000264_0001_39_53_H_._a6da1dbab15e72488587f943ddaf1f3f_0001_1_af2_0001_0000500054_0000001_0 (protein)
chain: DREELLERIVREKDPRVEELLEEIKEAKERNDEELLEKLAKRLALIAFELGDPEVFALAADLQSI
B3: il2ra_site2_3nfp_normal_mot_HHH_b1_08498_000000146_0001_21_37_H_._HHH_b1_08008_0001_0000100001_0000001_0 (protein)
chain: SSSSDEEHLEAATRLIRAAAWALNDPELERRAEELLEEIKEHGDPELKQELAELTHEAFELSSSS
B4: il2ra_site2_2erj_normal_mot_HHH_b1_05749_af2_000000086_0001_23_39_H_._HHH_b2_01918_0001_0000200007_0000001_0 (protein)
chain: SSSSDELEEEVEELLEEVRRAYEEGDLEEAYRLAVRVFALAAENNDPELQRAVTRLLEELSSSSS
B5: il2ra_site1_3nfp_sap_17_mot_0eddeacbb14b769e73e254714f31e2f9_0001_af2_000000052_0001_37_51_H_._7093d3a5e4329be201a559e39cb9bd18_0001_0001_0000800048_0000001_0_0 … (protein)
chain: SSSDEAKELAEEAIEELERLIKEGDVRAVAETIRRIAKELLELNDPEALELLQREVRKLLRSSSS
B6: il2ra_site1_2b5i_sap_17_mot_2cbe48e66a1f39b3fed734b245ab0a04_0001_000000015_0001_17_31_H_._HHH_b1_01921_0001_0000600034_0000001_0_0001_af2pred_dldesign_0_af2pre … (protein)
chain: SSSSSDVKEVLELFEEANKLFQAGKPEEAKEVLEKALEKAKALGAEAHIRIIESALEQLESSSSS
B7: il2ra_site1_3nfp_sap_12_mot_HHH_b1_07180_af2_000000260_0001_1_19_H_._HHH_b2_06317_af2_0001_0000500010_0000001_0_0001_af2pred_0001_af2pred_1 (protein)
chain: SDEELIKKLVRIAVEQNSPRLLRKILRDFERYTGDPEEAERILEELIEEVLGDPEEARRLVEEAK
B8: il2ra_site1_1z92_normal_mot_c9a8daa1dfea21d1414aecde54be4f54_0001_1_af2_000000024_0001_32_46_H_._0e4f66a3c4b070984708d3e1d5382b02_0001_1_af2_0001_0000100008_000 … (protein)
chain: NVAERLFEQAEELGVPPRAVVLALVSAVHAEDPRLREEAEELLERVRRGELPPEEAVRLLAELLE
B9: il2ra_site1_3nfp_sap_9_mot_HHH_b1_03716_af2_000000235_0001_20_37_H_._HHH_b1_05438_0001_0000400011_0000001_0_0001_af2pred_0001_af2pred_1 (protein)
chain: SSSSTELKELLKIVQRLFEEFNLSEEQAQELLQLAEELAKEGVSLEEIEELLRELAERLSSSSSS
B10: il2ra_site2_3nfp_sap_18_mot_11405e7faed88c9d08fdae67291e590b_0001_1_000000110_0001_14_30_H_._HHH_b2_00163_af2_0001_0000300012_0000001_0_0001 (protein)
chain: SSSSDKHERYLRAALELIERAIREGDHEIARRMLETVKSAAEDNNDEEIEELVEELEELLRSSSS
B11: il2ra_site2_2erj_normal_mot_HHH_b1_03609_af2_000000077_0001_42_55_H_._HHH_b2_01692_0001_0000500006_0000001_0 (protein)
chain: SSSSSEVEEEVREILEEAKHIEDPEEREKVLSKAAELAFENNDFEAWSLVSEVFRELAESSSSSS
B12: il2ra_site2_2erj_normal_mot_6bd1339e93f6fdda22195c76da45ec5d_0001_000000136_0001_37_51_H_._HHH_b2_06260_0001_0000100003_0000001_0_af2pred_0001_af2pred (protein)
chain: SSSSSEDEERVEELLEQAEEAAKRDPEKALHLLFEAMEIALKSDNEELLKLVLEVSHRIAESSSS
B13: il2ra_site2_2erj_normal_mot_HHH_b1_05749_af2_000000010_0001_23_39_H_._HHH_b1_07967_0001_0001100051_0000001_1 (protein)
chain: SSSSDWLEELYRLAVELLRLSSRRDEEEFERVYREIERLVEEFNNESAREILEHIRRLFEGSSSS
B14: il2ra_site1_2b5i_normal_mot_2cbe48e66a1f39b3fed734b245ab0a04_0001_000000015_0001_17_31_H_._HHH_b2_00019_0001_0000500012_0000001_0_af2pred_dldesign_0_af2pred (protein)
chain: SSSSSSDAEAEVERLLEEARKVNPEEAEKLLFKALVVAWAAKDPALVARVEAEAKRLLSSSSSSS
B15: il2ra_site2_3nfp_sap_25_mot_HHH_b2_07498_000000293_0001_1_14_H_._HHH_b1_01574_0001_0000100004_0000001_0_0001_af2pred_0001_1_af2pred_swapped (protein)
chain: SSSSSDEELLEEAKRLLEEGNLEEAFRVLAEAASEAIELGDEELAHEIAALAIEVAEKLGSSSSS
B16: il2ra_site1_1z92_sap_9_mot_HHH_b1_04604_af2_000000029_0001_42_56_H_._3020bb65e3c0c4c1750efda2a61ed53f_0001_1_af2_0001_0000300015_0000001_0_0001 (protein)
chain: SEEYLEEQLRRKLELGNIEDAARALFKFIAAAAGDPEQAEEFLEELLKRAGVPPEVIEKILEEAK
B17: il2ra_site1_2b5i_normal_mot_HHH_b2_00231_000000175_0001_20_36_H_._HHH_b2_07547_0001_0000100002_0000001_0_af2pred_0001_af2pred (protein)
chain: SSSSDVWELYLRASRLFLRGNPEEAERLLEEAIELAERLGDPEIAKQLEEMLRHVRRSLSSSSSS
B18: il2ra_site2_3nfp_sap_20_mot_ce0e691d864d74cc0dee145e42b7b696_0001_1_af2_000000051_0001_34_49_H_._HHH_b1_03816_af2_0001_0000500031_0000001_0_0001 (protein)
chain: SSSSSDEEKLEEARELYEEGNPEEARKILLHLVSEAEEKGDRELLFRIMALANEVAAALISSSSS

biological target: il2ra, P01589; test: yeast display titration
Sequence (P01589 whole entry): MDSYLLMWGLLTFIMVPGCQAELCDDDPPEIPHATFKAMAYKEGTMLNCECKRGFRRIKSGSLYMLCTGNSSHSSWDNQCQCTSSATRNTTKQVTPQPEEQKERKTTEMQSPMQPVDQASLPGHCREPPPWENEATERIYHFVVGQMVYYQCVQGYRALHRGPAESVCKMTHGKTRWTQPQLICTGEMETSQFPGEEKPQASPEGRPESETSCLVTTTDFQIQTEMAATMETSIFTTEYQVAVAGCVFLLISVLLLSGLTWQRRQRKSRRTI

Apparent Kd, inactive:
B1 no binding seen, B2 no binding seen, B3 no binding seen, B4 no binding seen, B5 no binding seen, B6 no binding seen, B7 no binding seen, B8 no binding seen, B9 no binding seen, B10 no binding seen, B11 no binding seen, B12 no binding seen, B13 no binding seen, B14 no binding seen, B15 no binding seen, B16 no binding seen, B17 no binding seen, B18 no binding seen
